According to PubChem BioAssay (NCI):
About 83,000 compounds went through this panel and 20% of them were active in at least one assay; those are over-represented in the sample as a whole.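 Values shown are percent growth following 48 h exposure of cells in 96-well plates to a single concentration of compound; below 10 was considered active.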 Activity calls are given as the source filed them.

How the values were obtained:
Experiment in all cases: NCI-60 one-dose screen, 48 h (100 = growth as untreated, 0 = no growth, -100 = all killed)
Conditions in all cases: 10 µM unless noted
DU-145 prostate = test system: DU-145 prostate
K-562 leukemia = test system: K-562 leukemia
MALME-3M melanoma = test system: MALME-3M melanoma
MDA-MB-231 breast = test system: MDA-MB-231 breast
RXF 393 renal = test system: RXF 393 renal
SF-268 CNS = test system: SF-268 CNS
SF-295 CNS = test system: SF-295 CNS
SF-539 CNS = test system: SF-539 CNS
UACC-257 melanoma = test system: UACC-257 melanoma
HCT-15 colon = test system: HCT-15 colon
HT29 colon = test system: HT29 colon
SNB-75 CNS = test system: SNB-75 CNS
SNB-19 CNS = test system: SNB-19 CNS
U251 CNS = test system: U251 CNS
PC-3 prostate = test system: PC-3 prostate
SK-MEL-5 melanoma = test system: SK-MEL-5 melanoma
UACC-62 melanoma = test system: UACC-62 melanoma
LOX IMVI melanoma = test system: LOX IMVI melanoma
SK-MEL-28 melanoma = test system: SK-MEL-28 melanoma

Measured: growth

COc1cccc(-c2nc3sccn3c2-c2ccnc(NCCNS(=O)(=O)c3cccc(Cl)c3)c2)c1
inactive: DU-145 prostate 44.1% | K-562 leukemia 25.3% | MALME-3M melanoma 63.2% | MDA-MB-231 breast 68.3% | RXF 393 renal 47.5% | SF-268 CNS 42.7% | SF-295 CNS 33.8% | SF-539 CNS 72.6% | UACC-257 melanoma 58% | HCT-15 colon 37.8% | HT29 colon 45.7% | SNB-75 CNS 36.6% | SNB-19 CNS 65% | U251 CNS 58.8% | PC-3 prostate 20.2% | SK-MEL-5 melanoma 20.2% | UACC-62 melanoma 12.1% | LOX IMVI melanoma 46.7% | SK-MEL-28 melanoma 68.4%

COc1ccc(/C=N\NC(=O)c2cc(-c3ccc(Br)cc3)n(-c3ccc(S(N)(=O)=O)cc3)n2)cc1
inactive: DU-145 prostate 58.6% | K-562 leukemia 11.4% | MALME-3M melanoma 47% | MDA-MB-231 breast 70.4% | RXF 393 renal 18.5% | SF-268 CNS 53.1% | SF-295 CNS 11% | SF-539 CNS 18.3% | UACC-257 melanoma 66.2% | HCT-15 colon 33.3% | SNB-19 CNS 57.3% | U251 CNS 51.3% | PC-3 prostate 51.2% | SK-MEL-5 melanoma 42% | UACC-62 melanoma 32.3% | LOX IMVI melanoma 45.4% | SK-MEL-28 melanoma 47.4%
active: SNB-75 CNS -27.8%

Cc1ccc(-c2c(-c3ccccc3)c(=O)oc3ccc(C)cc23)cc1
inactive: DU-145 prostate 116% | K-562 leukemia 76% | MALME-3M melanoma 92.9% | MDA-MB-231 breast 91% | RXF 393 renal 107% | SF-268 CNS 91.8% | SF-295 CNS 104% | SF-539 CNS 109% | UACC-257 melanoma 86.8% | HCT-15 colon 52.1% | HT29 colon 101% | SNB-75 CNS 86.3% | SNB-19 CNS 94.8% | U251 CNS 83.1% | PC-3 prostate 56.4% | SK-MEL-5 melanoma 90.9% | UACC-62 melanoma 76.1% | LOX IMVI melanoma 96.2% | SK-MEL-28 melanoma 110%

COc1cccc(-c2nn(-c3ccccc3)cc2-c2ccnc(NCCNC(=O)Nc3cccc(C(F)(F)F)c3)c2)c1
active: K-562 leukemia 2.52% | MDA-MB-231 breast -10% | HCT-15 colon 6.17% | HT29 colon -43.6% | UACC-62 melanoma -7.83% | LOX IMVI melanoma -77.3%
inactive: DU-145 prostate 26.2% | MALME-3M melanoma 51.2% | RXF 393 renal 21.6% | SF-268 CNS 35.2% | SF-295 CNS 27.6% | SF-539 CNS 57.7% | UACC-257 melanoma 27.6% | SNB-75 CNS 46.3% | SNB-19 CNS 36% | U251 CNS 19.9% | PC-3 prostate 17.1% | SK-MEL-5 melanoma 39.2% | SK-MEL-28 melanoma 32.5%

N#CC1=C(c2ccc(Br)cc2)NC(SCC(=O)c2ccc(Br)cc2)NC1=O (centres undefined)
inactive: DU-145 prostate 108% | K-562 leukemia 91.1% | MALME-3M melanoma 105% | MDA-MB-231 breast 105% | RXF 393 renal 108% | SF-268 CNS 98.9% | SF-295 CNS 101% | SF-539 CNS 96.2% | UACC-257 melanoma 103% | HCT-15 colon 103% | HT29 colon 105% | SNB-75 CNS 98.7% | SNB-19 CNS 110% | U251 CNS 108% | PC-3 prostate 92.4% | SK-MEL-5 melanoma 110% | UACC-62 melanoma 109% | LOX IMVI melanoma 106% | SK-MEL-28 melanoma 111%
